Experimental findings from PubChem BioAssay (EPA / NIEHS) are described below.

“And” between values parts separate entries of the source, which are not always exact repeats. Identical values can stand only once. A structure can be active in one record and inactive in another. The source made the active and inactive calls. The calls were made as follows: active = hit-call score of the fitted dose curve at least 0.9, where 1 is the maximum; inactive = score below 0.9.

This assay is described as follows: ATG_VDRE_CIS: Attagene CIS-FACTORIAL HepG2 Assay for human Vitamin D Receptor Element (VDRE) (AID 2282968). Particulars: HepG2 VDRE cis-reporter transcription, actives raise or lower the signal. In short, it runs like this: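 Transfected HepG2 reporter cells, chemical treatment 24 h. RNA isolated, cDNA amplified with reporter-specific primers, products analysed by capillary electrophoresis. Endpoint fitted in both directions versus DMSO.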
As to `O=P(O)(O)OCCC(F)(F)C(F)(F)C(F)(F)C(F)(F)C(F)(F)C(F)(F)F`, the compound was called inactive.
Still for that read-out and setting: with `[Co]` the entry was “inactive”.
Same read-out and setting: with `O=C(CC(=O)C(F)(F)C(F)(F)F)C(F)(F)F` the entry was “inactive”.
Usually AC50 stands for the concentration at which the activity in the assay is half-maximal. In the case of `O=C(O)C(F)(F)C(F)(F)C(F)(F)C(F)(F)C(F)(F)C(F)(F)C(F)(F)C(F)(F)Cl`, the AC50 is 49.3 µM (active) and 67.4 µM (active).
Take `FC(F)(F)C(F)(F)C(F)(F)C(F)(F)C(F)(F)C(F)(F)C(F)(F)Br`: the result was inactive.
The same measure, in the same setting: with `CCN(Cc1cccc(S(=O)(=O)O)c1)c1ccc(C(=C2C=CC(=[N+](CC)Cc3cccc(S(=O)(=O)O)c3)C=C2)c2ccc(O)cc2S(=O)(=O)[O-])cc1` the entry was “inactive”; with `O=C(O)C(F)(F)C(F)(F)F`, “inactive”.
As to `C#C[C@]1(O)CC[C@H]2[C@@H]3CCc4cc(OC)ccc4[C@H]3CC[C@@]21C`, the AC50 was 0.921 µM (active).
For `OCCCC(F)(F)C(F)(F)C(F)(F)F`, the call was inactive.
The same measure, in the same setting: with `O=C(O)C(F)(F)C(F)(F)C(F)(F)C(F)(F)F` the entry was “inactive”.
Still for that read-out and setting: with `O=C(O)C(F)(F)C(F)(F)C(F)(F)C(F)(F)C(F)(F)C(F)(F)C(F)(F)C(F)(F)C(F)(F)C(F)(F)C(F)(F)C(F)(F)C(F)(F)F` the entry was “inactive”; with `O=C(O)C=C(C(F)(F)F)C(F)(F)F`, “inactive”.
With `O=S(=O)(O)c1ccc2ccccc2c1`, the concentration at half-maximal activity (AC50) is 29.3 µM (active) and the result was inactive.
`CC/C=C\CCOC(=O)c1ccccc1`: the compound was called inactive.
Same read-out and setting: with `CCCCOc1ccc(N)cc1` the entry was “inactive”.
Regarding `CC(C)c1ccccc1N`, the AC50 is 35.5 µM (active).
For the compound `CC/C=C\CCOC(C)=O`, the compound was classed as inactive.
The same measure, in the same setting: with `COC(=O)C1CCC(C(=O)OC)CC1` (stereo unspecified) the entry was “inactive”; with `FC(F)(F)C(F)(F)C(F)(F)C(F)(F)C(F)(F)C(F)(F)CCS`, “inactive”; with `O=C(O)C(F)(F)C(F)(F)C(F)(F)C(F)(F)C(F)(F)C(F)(F)C(F)(F)C(F)(F)C(F)(F)C(F)F`, “inactive”.
Take `c1ccc(B(c2ccccc2)c2ccccc2)cc1`: the AC50 is 20.7 µM (active).
With `FC(F)(F)C(F)(F)C(F)(F)N(C(F)(F)C(F)(F)C(F)(F)F)C(F)(F)C(F)(F)C(F)(F)F`, the result was inactive.
`O=S(=O)(O)C(F)(F)C(F)(F)C(F)(F)C(F)(F)C(F)(F)C(F)(F)C(F)(F)F`: the call was inactive.
The same measure, in the same setting: the same measure for `O=C(O)C(F)(F)C(F)(F)C(F)(F)F`: “inactive”; for `COC(OC(C)=O)c1ccccc1` (stereo unspecified): “inactive”.
As to `OCCCC(F)(F)C(F)(F)C(F)(F)C(F)(F)C(F)(F)C(F)(F)C(F)(F)F`, the AC50 was 150 µM (active) and the compound was called inactive.
As for `CCCCCCCCC(F)(F)C(F)(F)C(F)(F)C(F)(F)C(F)(F)C(F)(F)F`, the outcome was inactive.
The same measure, in the same setting: the same measure for `FC(F)(F)C(F)(F)C(F)(F)CI`: “inactive”.
Same read-out and setting: with `FC(F)(F)C(F)(F)C(F)(F)C(F)(F)C(F)(F)C(F)(F)C(F)(F)C(F)(F)F` the entry was “inactive”.
Consider `Oc1ccc(Nc2ccccc2)cc1`, for which the AC50 was 56.3 µM (active).
Turning to `CCCCCC=O`, the compound was classed as inactive.
`CC(CCl)OP(=O)(OC(C)CCl)OC(C)CCl` (stereo unspecified): the compound was classed as inactive.
Regarding `C=CC(F)(F)C(F)(F)C(F)(F)C(F)(F)C(F)(F)C(F)(F)C(F)(F)C(F)(F)C=C`, the outcome was inactive.
The same measure, in the same setting: the same measure for `O=S(=O)(OCCOC(F)(F)F)C(F)(F)F`: “inactive”.
